The values that follow come from the supplement of paper PMC6518042.

Unmarked numbers belong to inactive results.

This test deals with Pectobacterium parmentieri SCC3193. Nature of the test: DuctApe activity index (growth/respiration on compound as sole nutrient source, blank-subtracted) (activity index (0-3)); higher = stronger utilization of the compound, active = 3 or more. To be noted: nutrient role (plate category): carbon. As to the method: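 Biolog Phenotype Microarray plates PM1, PM2A (carbon), PM3 (nitrogen) and PM4 (phosphorus/sulfur) inoculated with P. parmentieri SCC3193 in M9-C minimal salts medium with Biolog dye A, and read in the OmniLog for 46 h. Each well was tested in triplicate and the experiment was run twice. DuctApe computed a blank-subtracted activity index (AV, 0-3) from the mean curves; growth is positive at AV >= 3 and negative at AV <= 2.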
As to `CO[C@@H]1O[C@H](C(=O)O)[C@@H](O)[C@H](O)[C@H]1O` [b-Methyl-D-Glucuronic acid], the DuctApe activity index is 0.
Consider `C[C@@H]1OC(O)[C@H](O)[C@H](O)[C@H]1O` (stereo partly drawn) [L-Rhamnose], for which the DuctApe activity index is 3 (active).
For the molecule `C/C(=C/C(=O)O)C(=O)O` [Citraconic acid], the DuctApe activity index was 0.
In the case of `O=C(O)CO` [Glycolic acid], the DuctApe activity index was 0.
For `O=C1O[C@H](CO)[C@@H](O)[C@H]1O` [D-Ribono-1,4-Lactone] the value was 0; for `CO[C@H]1O[C@H](CO)[C@@H](O)[C@H](O)[C@H]1O` [a-Methyl-D-Glucoside], 0.
On to `NCC(=O)N[C@@H](CC(=O)O)C(=O)O`, for which the DuctApe activity index was 0.
For `O=C(O)[C@@H]1C[C@@H](O)CN1` [Hydroxy-L-Proline] the value was 0; for `OCC(O)CO` [Glycerol], 3 (active); for `O=C(O)[C@H](O)[C@@H](O)C(=O)O` [L-Tartaric acid], 0.
As for `CO[C@H]1O[C@H](CO)[C@H](O)[C@H](O)[C@H]1O` [a-Methyl-D-Galactoside], the DuctApe activity index was 3 (active).
For `OC[C@@]12OC[C@@H](O1)[C@@H](O)[C@@H](O)[C@@H]2O` [Sedoheptulosan] the value was 0; for `CC(=O)C(=O)O` [Pyruvic acid], 3 (active); for `OC[C@H]1O[C@H](O[C@H]2O[C@H](CO)[C@@H](O)[C@H](O)[C@H]2O)[C@H](O)[C@@H](O)[C@@H]1O` [D-Trehalose], 3 (active).
On to `OC[C@@H](O)[C@@H](O[C@H]1O[C@H](CO)[C@@H](O)[C@H](O)[C@H]1O)[C@H](O)[C@@H](O)CO` [Maltitol], for which the DuctApe activity index is 0.
